# Test results from the supplement of paper PMC4894684.
# Counter-ions that a name gives are not always drawn. ± gives the standard deviation of the averaged measurements.
# Tested on: Toxoplasma gondii RH (in HFF)
# Assay: parasite growth relative to the screen mean (all compounds = 100%); higher = less inhibition of parasite growth
# Settings: 5 µM; 72 h; oxygen 21 %
# Method in brief: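 Confluent human foreskin fibroblasts in 96-well plates received library compounds by pin transfer at 5 µM final, taken from 10 mM DMSO stocks. Within 2 h the cells were infected with RH β-Gal–GFP Toxoplasma at MOI 1:5 and cultured 72 h at 21% O2. A CPRG β-Gal assay read against in-plate standard curves gave parasite number, and growth is stated relative to the screen mean, where all compounds = 100%, averaged across two screens.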
row,Compound,parasite growth [%]
1,Nc1nc(Nc2ccccc2)nc2c1ncn2[C@@H]1O[C@H](CO)[C@@H](O)[C@H]1O,123 ± 7.1
2,COc1ccc(Cl)cc1C(=O)NCCc1ccc(S(=O)(=O)NC(=O)NC2CCCCC2)cc1 [Glibenclamide],96.4 ± 24
3,COc1cc2ncnc(Nc3ccc(F)c(Cl)c3)c2cc1OCCCN1CCOCC1 [Iressa],99 ± 20
4,Cc1[nH]c(/C=C2\C(=O)Nc3ccccc32)c(C)c1CCC(=O)O,102 ± 8.8
5,COC(=O)C[C@](O)(CCCC(C)(C)O)C(=O)O[C@@H]1C(OC)=C[C@]23CCCN2CCc2cc4c(cc2[C@H]13)OCO4 [Homoharringtonine],< 0
6,COc1cc(/C=C(\C#N)C(N)=O)cc(CSc2nc3ccccc3s2)c1O,128 ± 3.3
7,C1CCC(N=C(NC23CC4CC(CC(C4)C2)C3)N2CCOCC2)CC1,100 ± 31
8,CC1=C(/C=C/C(=C/C=C/C(C)=C/C(=O)O)c2ccc(C)cc2)C(C)(C)CCC1,94.1 ± 23
9,C/C(=N\NC(=O)C1C(=O)NCC1c1ccccc1)c1cccc(Br)c1 (centres undefined),147 ± 29
10,CCN(CC)CCCCC1CCN(CC(=O)N2c3ccccc3C(=O)Nc3cccnc32)CC1,141 ± 17
11,C=CCN1CCc2cc(O)c(O)cc2C(c2ccccc2)C1 (centres undefined),135 ± 1.6
12,Nc1ncnc2n[nH]c(Nc3ccc(F)cc3)c12,94.4 ± 26
13,CCn1ccnc1CC1COc2ccccc2O1 (centres undefined) [Imiloxan hydrochloride],120 ± 7
14,COC(=O)C1=C(C)NC(C)=C(C(=O)OCCSc2ccccc2)C1C (centres undefined),146 ± 12
15,C[C@H]1O[C@H](O[C@H]2[C@H](O)[C@@H](O)[C@@H](O[C@H]3[C@H](O)[C@@H](O)C(O)O[C@@H]3CO)O[C@@H]2CO)[C@H](O)[C@@H](O)[C@@H]1N[C@H]1C=C(CO)[C@@H](O)[C@H](O)[C@H]1O (some centres undefined) [Acarbose],114 ± 36
16,NS(=O)(=O)c1cc2c(cc1Cl)NC(C1CC3C=CC1C3)NS2(=O)=O (centres undefined) [Cyclothiazide],118 ± 1.8
17,COc1cc(N)c(Cl)cc1C(=O)OCCCN1CCCCC1,109 ± 2.2
18,CC1(C)O[C@@H]2[C@@H](CO[C@@]3(COS(N)(=O)=O)OC(C)(C)O[C@@H]23)O1 [Topiramate],112 ± 8.3
19,O=C(O)COc1cccc(-c2ocnc2-c2nc(-c3ccccc3)c(-c3ccccc3)o2)c1,62.8 ± 28
20,Oc1ccc(-c2nc(-c3ccc(F)cc3)c(-c3ccncc3)[nH]2)cc1,< 0

row,Compound,parasite growth [%]
1,COc1ccc(NC(=O)c2ccc(-c3ccc(-c4noc(C)n4)cc3C)cc2)cc1N1CCN(C)CC1,< 0
2,CC(=O)N[C@@H](CC(=O)N[C@@H](CCC(=O)O)C(=O)O)C(=O)O [Spaglumic acid],131 ± 6.6
3,Fc1ccc([C@@H]2CCNC[C@H]2COc2ccc3c(c2)OCO3)cc1 [Paroxetine maleate],39.5 ± 4
4,Cn1cc(C(=O)OCC2CCN(CCNS(C)(=O)=O)CC2)c2ccccc21,123 ± 3.8
5,CC1=C(/C=C/C(C)=C/C=C/C(C)=C/C(=O)O)C(C)(C)CCC1 [Retinoic acid],85 ± 12
6,COc1ccc2c(c1)c(CC(=O)N1CCOCC1)c(C)n2C(=O)c1ccc(Cl)cc1,133 ± 23
7,O=C(O)C=C1CCCc2ccccc2C1O (centres undefined),112 ± 16
8,Clc1cccc(Nc2nnc(-c3ccccc3)c3ccccc23)c1,143.2 ± 1.4
9,Clc1ccc(CCCOCCCN2CCCCC2)cc1,45.7 ± 21
10,CC(C)(C=O)Cc1cc(C(C)(C)C)c(O)c(C(C)(C)C)c1,199 ± 11
11,"Brc1c(NC2=NCCN2)ccc2nccnc12 [UK 14,304 tartrate]",101 ± 27
12,CC1(C)Oc2ccc(C#N)cc2[C@H](N2CCCC2=O)[C@H]1O [Cromakalim],127 ± 5.1
13,O=C(O)C1=CCNCC1 [Isoguvacine hydrochloride],130 ± 9.5
14,O=C1N(c2ccccc2)c2ccccc2C1(Cc1ccncc1)Cc1ccncc1 [Linopirdine dihydrochloride],56.5 ± 15
15,Cc1ccc(/C(=C\CN2CCCC2)c2ccccn2)cc1 [trans-Triprolidine hydrochloride],96.7 ± 39
16,CC1(C)CCC(C)(C)c2cc(C(=O)Nc3ccc(C(=O)O)cc3)ccc21,113 ± 4.7
17,CN1[C@@H]2CC[C@H]1C[C@@H](OC(=O)c1c[nH]c3ccccc13)C2 [Tropisetron hydrochloride],106 ± 3.1
18,CCn1c(=O)[nH]c2cc(Cl)c(Cl)cc21,89.8 ± 61
19,NCCc1c[nH]cn1 [Histamine dihydrochloride],80.2 ± 36
